Source: PubChem BioAssay

Key:
[1] = test system: Human papillomavirus type 1a protein E7 (residues 44-93); assay: small molecules binding HPV E7 44-93 – biochemical, small-molecule microarray, residues 44-93, 635 nm fluorescence, primary screen (AID 1108); conditions: fluorescence 635 nm, higher = more signal;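 also: E7 fragment applied at 1 µg/mL in TBST for 1 h at 4 C; score combines spot fluorescence with its signal to noise ratio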
[2] = hepatitis C replication reporter changes, two-sided – Huh7 cells, luciferase reporter, HCV replication inhibitor project, primary screen (AID 1109); conditions: Huh7 HCV replicon luciferase reporter, 48 h; higher = more signal;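 also: huh7 hepatoma cells harbouring a luciferase neomycin HCV replicon reporter; luciferase luminescence as measure of HCV replicon replication; test concentration not given here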
[3] = target: Left-right determination factor 2 (Homo sapiens) (UniProt O00292); assay: small molecules binding LEFTY2 protein – biochemical, small-molecule microarray, 635 nm fluorescence scan, primary screen (AID 1110); conditions: higher = more signal
Left-right determination factor 2 (Homo sapiens), sequence (O00292 whole entry, looked up): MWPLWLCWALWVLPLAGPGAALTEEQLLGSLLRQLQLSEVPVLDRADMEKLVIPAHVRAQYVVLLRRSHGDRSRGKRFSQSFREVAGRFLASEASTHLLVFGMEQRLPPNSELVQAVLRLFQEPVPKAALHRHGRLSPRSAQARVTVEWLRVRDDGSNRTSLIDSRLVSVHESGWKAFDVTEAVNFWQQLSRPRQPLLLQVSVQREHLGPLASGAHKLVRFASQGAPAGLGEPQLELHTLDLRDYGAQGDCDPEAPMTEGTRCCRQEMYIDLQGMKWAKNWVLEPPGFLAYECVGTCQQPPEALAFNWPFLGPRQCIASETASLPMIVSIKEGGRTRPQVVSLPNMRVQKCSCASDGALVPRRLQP

[4] = target: Calmodulin-1 (Homo sapiens) (UniProt P0DP23); assay: small molecules binding calmodulin-1 with EGTA – biochemical, small-molecule microarray, Cy5-labelled CALM1, profiling panel (AID 1111); conditions: Cy5-CALM1 binding fluorescence, higher = more signal;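 also: labelled calmodulin applied in Tris saline Tween buffer holding calcium plus EGTA and DTT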
[5] = target: Calmodulin-1 (Homo sapiens) (UniProt P0DP23); assay: small molecules binding Ca-loaded calmodulin-1 – biochemical, small-molecule microarray, Cy5-labelled CALM1, plus calcium, artefact control for SMM control-protein annotation, profiling panel (AID 1112); conditions: Cy5-CALM1 binding fluorescence, higher = more signal;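 also: score merges spot fluorescence with signal to noise from triplicate slides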
[6] = probe aWnt5a binding to arrayed compounds – biochemical, biotinylated probe, 635/667 nm fluorescence, primary screen (AID 1113); conditions: small-molecule microarray, higher = more signal;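 also: score merges 667 nm fluorescence intensity with signal-to-noise per printed feature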
[7] = probe aShh binding to arrayed compounds – biochemical, biotinylated probe, 635/667 nm fluorescence, primary screen (AID 1114); conditions: small-molecule microarray, higher = more signal;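 also: probe is biotin-labelled aShh protein from a stem cell growth factor screen; measures binding of labelled protein to compounds printed on the slide; score merges feature fluorescence at 667 nm with signal-to-noise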
[8] = probe aNog binding to arrayed compounds – biochemical, biotinylated probe, 635/667 nm fluorescence, primary screen (AID 1115); conditions: small-molecule microarray, higher = more signal;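 also: probe is biotinylated aNog protein used at 0.15 µg/mL for 1 h at 4 C; z-score combines 667 nm fluorescence of each spot with its signal to noise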
[9] = target: Torsin-1A-interacting protein 1 (Homo sapiens) (UniProt Q5JTV8); assay: compound microarray binding of lysate hLAP1 – cell lysate, small-molecule microarray, COS7 lysate, 635/667 nm fluorescence, primary screen (AID 1116); conditions: 635 nm fluorescence, higher = more signal
Torsin-1A-interacting protein 1 (Homo sapiens), sequence (Q5JTV8 whole entry, looked up): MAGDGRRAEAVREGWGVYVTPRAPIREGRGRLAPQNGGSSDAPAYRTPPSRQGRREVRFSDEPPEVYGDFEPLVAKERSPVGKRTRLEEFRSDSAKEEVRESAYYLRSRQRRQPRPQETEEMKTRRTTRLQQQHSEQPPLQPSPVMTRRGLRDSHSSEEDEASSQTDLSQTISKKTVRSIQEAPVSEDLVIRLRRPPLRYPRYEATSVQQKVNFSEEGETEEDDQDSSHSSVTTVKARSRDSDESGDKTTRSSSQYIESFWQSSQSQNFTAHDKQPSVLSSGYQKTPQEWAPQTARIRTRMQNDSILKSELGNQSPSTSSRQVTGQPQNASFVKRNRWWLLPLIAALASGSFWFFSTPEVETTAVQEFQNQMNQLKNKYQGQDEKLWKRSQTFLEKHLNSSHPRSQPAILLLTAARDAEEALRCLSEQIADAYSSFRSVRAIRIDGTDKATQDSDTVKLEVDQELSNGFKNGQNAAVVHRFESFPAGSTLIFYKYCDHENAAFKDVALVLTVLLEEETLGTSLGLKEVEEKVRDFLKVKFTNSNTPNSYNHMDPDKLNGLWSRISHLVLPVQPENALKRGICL

[10] = target: Alpha-bungarotoxin (Bungarus multicinctus) (UniProt P60615); assay: compounds binding labelled alpha-BTX control protein – biochemical, small-molecule microarray, Alexa647 label, 635/667 nm fluorescence, artefact control for SMM control protein annotation, profiling panel (AID 1117); conditions: alpha-BTX-A647 binding fluorescence, higher = more signal
Alpha-bungarotoxin (Bungarus multicinctus), sequence (P60615 whole entry, looked up): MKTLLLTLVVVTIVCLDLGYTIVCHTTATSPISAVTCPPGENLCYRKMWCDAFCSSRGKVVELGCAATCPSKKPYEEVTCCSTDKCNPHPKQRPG

Row | Compound | composite z-score [1] | z-score [2] | composite z-score [3] | composite z-score [4] | composite z-score [5] | composite z-score [6] | composite z-score [7] | composite z-score [8] | composite z-score [9] | composite z-score [10]
1 | CO[C@H]1COC(=O)CCC[C@H](C)[C@@H](OC)COC(=O)CC=C[C@@H]1C | -0.431 | -1.63 | 0.966 | -0.946 | -1.1 | -0.191 | -0.0248 | -0.267 | 0.387 | 0.0355
2 | COc1ccc(COC(=O)NN=C2C[C@@H](O)[C@@H](O)[C@@H]3[C@@H]4C(=O)N(C[C@@H]5CCCO5)C(=O)[C@@H]4CC[C@@H]23)cc1 | 0.222 | 0.778 | 0.179 | 0.342 | -0.636 | -0.172 | -0.0793 | -0.0496 | 0.411 | 0.915
3 | CO[C@@H]1C=CCC(=O)N[C@@H](C)C(=O)OC[C@@H](OC)[C@H](C)C=CCC(=O)OC[C@H]1C | -0.669 | 0.388 | 1.48 | -1.14 | -1.96 | -0.152 | -0.0035 | 0.109 | 0.037 | 0.373
4 | O=C1C2=CC[C@H]3C(=O)N(Cc4ccccc4)C(=O)[C@H]3[C@H]2[C@H](O)[C@@H]2O[C@H]12 | -0.695 | -5.09 | 0.101 | -0.476 | -0.65 | -0.129 | -0.0553 | -0.158 | 0.237 | 0.0012
5 | CC#CCOCCC=C1c2ccccc2[C@@H](OC)[C@@H]1C | -1.14 | -0.692 | 0.0778 | -1.06 | -1.18 | -0.0977 | -0.138 | -0.209 | 0.139 | -0.0725
6 | C#CCCCON=C1C[C@@H](O)[C@@H](O)[C@@H]2[C@@H]3C(=O)N(C[C@@H]4CCCO4)C(=O)[C@@H]3CC[C@H]12 | 0.592 | 0.403 | 0.397 | 0.256 | -0.0973 | -0.096 | -0.2 | -0.462 | 0.742 | 0.355
7 | CO[C@H]1COC(=O)CC=C[C@H](C)[C@H](OC)COC(=O)[C@@H](C)NC(=O)CC=C[C@@H]1C | -2.87 | -2.14 | 0.953 | -0.735 | -1.49 | -0.101 | -0.0681 | -0.21 | 0.229 | -0.32
8 | C[C@@H]1CC[C@@H](C(=O)O)N[C@H]1c1cccc(N2CCOCC2)c1 | 0.456 | 0.47 | 0.436 | -0.101 | -0.0411 | -0.0758 | -0.262 | -0.324 | 0.513 | 0.851
9 | CC(=O)OC[C@H]1O[C@H](CC=NOC(C)CN2CCCCc3nc(C)c(C)cc32)C=C[C@@H]1OC(C)=O (stereo not given in full) | 1.11 | -0.339 | 1.08 | -0.208 | -0.745 | 0.0044 | -0.179 | 0.0805 | 0.556 | 0.971
10 | Cc1cc2c(nc1C)CCCCN2CC(O)CN1CCCc2nc(-c3ccc(Br)cc3)ccc21 (stereo not given) | 0.599 | -0.116 | 0.615 | 0.114 | -0.823 | 0.093 | 0.304 | 0.17 | 0.404 | 0.888
11 | O=C1[C@H]2[C@H]3[C@H](O)[C@H](O)CC(=NOCc4ccccc4)[C@@H]3CC[C@H]2C(=O)N1c1cccc(Oc2ccccc2)c1 | 1.32 | 0.0134 | -0.0065 | -0.0299 | -0.699 | -0.096 | 0.0639 | 0.0051 | 0.902 | 0.626
12 | COCCNC(=O)OCC1CCCC2(CC(OC(=O)NCc3cccc4ccccc34)CC(CCC(=O)N[C@@H](C)C(=O)OC)O2)O1 (stereo not given in full) | 1.35 | -0.942 | 0.781 | 0.171 | -0.62 | -0.144 | -0.0006 | -0.256 | 0.002 | 0.801
